An excerpt weighted towards active compounds, which were near 4.1% of everything screened.
Rv3671c inh = Rv3671c serine protease inhibitors, primary screen, biochemical, fluorescence polarization, M. tuberculosis H37Rv; P9WHR9; inhibition, % at 5.96 µM; actives 0.048% (n = 320,000); in the data active = inhibition above about 38%;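 note: extracellular domain of Rv3671c used as enzyme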
Target sequence (P9WHR9 whole entry, looked up, the tested form may be a part): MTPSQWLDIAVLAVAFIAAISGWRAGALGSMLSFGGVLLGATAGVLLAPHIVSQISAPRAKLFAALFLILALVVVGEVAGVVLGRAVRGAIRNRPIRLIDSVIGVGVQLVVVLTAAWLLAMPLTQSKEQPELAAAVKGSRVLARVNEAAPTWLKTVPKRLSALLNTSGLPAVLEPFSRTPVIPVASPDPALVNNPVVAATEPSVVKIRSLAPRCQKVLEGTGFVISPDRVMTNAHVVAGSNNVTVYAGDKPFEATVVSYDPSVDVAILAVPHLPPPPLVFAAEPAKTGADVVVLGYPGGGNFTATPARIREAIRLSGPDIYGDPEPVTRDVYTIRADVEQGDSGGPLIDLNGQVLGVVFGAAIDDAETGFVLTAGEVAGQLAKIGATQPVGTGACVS
GDH-TPI inh = GDH-TPI coupling enzyme inhibitors, primary screen, artefact control for M. tuberculosis FBA inhibitor project, biochemical, absorbance, full deck; GDH-TPI coupled enzyme counterscreen, NADH absorbance; inhibition, % at 4.8 µM; actives 1.2% (n = 360,000); in the data active = inhibition above about 30%
RecA intein inh = Mtb RecA intein splicing inhibitors, primary screen, biochemical, fluorescence, HTS | cell-free RecA intein splicing | inhibition, % (no concentration beside the values) | actives 0.75% (n = 290,000); in the data active = inhibition above about 30%
FBA Mtb inh = Mtb FBA enzyme inhibitors, primary screen, biochemical, fluorescence, strain H37Rv; Fructose-bisphosphate aldolase (Mycobacterium tuberculosis (strain ATCC 25618 / H37Rv)), …; purified M. tuberculosis FBA, fluorescence read-out; inhibition, % at 1 µM; actives 2.3% (n = 360,000); AID 588726, 2011; in the data active = inhibition above about 27%
UGM FP inh = M. tuberculosis UGM enzyme inhibitors, primary screen, biochemical, fluorescence polarization, single point; actives 0.06% (n = 320,000); AID 504406, 2011; purified UGM, fluorescence polarization probe displacement; inhibition, % at 10 µM; UDP-galactopyranose mutase (Mycobacterium tuberculosis (strain ATCC 25618 / H37Rv)), …; in the data active = inhibition above about 10%, passing the limit was not always enough
BH1578 lux ind = inducers of Vibrio cholerae quorum light production without autoinducers, primary screen, BH1578 luxS cqsA deficient, single point; V. cholerae BH1578 lux reporter, luminescence, 6 h; activation, % at 18.7 µM; AID 588436, 2011; actives 0.16% (n = 350,000); in the data active = activation mostly above about 9.7%, no sharp cut-off
Numbers stand for hits; 0 = inactive; - = no result shown; + = active, no number.

SMILES | Rv3671c inh | GDH-TPI inh | RecA intein inh | FBA Mtb inh | UGM FP inh | BH1578 lux ind
CCCNC(=O)c1onc(CSc2nc3ccccc3[nH]2)c1C(=O)NCCC | 0 | 0 | 0 | 0 | 0 | 0
Cc1ccc(OC(=O)CCS(=O)(=O)c2ccc(C)cc2)cc1 | 0 | 0 | 0 | 0 | 0 | 0
COc1ccc(/C=N/NC(=O)CN2CCSCC2)c(OC)c1 | 0 | 0 | 0 | 0 | 0 | 0
COc1cc2ccccc2cc1C(=O)Nc1nccs1 | 0 | 0 | 0 | 0 | 0 | 0
Cc1ccc2nc(NC(=O)C3CC3C)sc2c1 (configuration not stated) | 0 | 0 | 0 | 0 | 0 | 0
COc1cccc(-c2c(C(=O)N/N=C(\C)c3cccs3)nnn2-c2nonc2N)c1 | 0 | 30.8 | 0 | 0 | 0 | 0
CC1CN(C(=O)c2cc3c(=O)n4ccccc4nc3n2C)CC(C)O1 (configuration not stated) | 0 | 0 | 0 | + | 0 | 0
Cc1nc(/C=[N+](\[O-])C(C)(C)/C=N/O)n(O)c1C | 0 | 31 | 0 | 0 | 0 | 0
Cc1cc(C)cc(C(=O)/C=C2\NC(=O)CS2)c1 | 0 | 39.0 | 0 | 0 | 0 | 0
CNC(=O)c1cc2c(s1)CCCCCC2 | 0 | 0 | 0 | 0 | 0 | 0
Cc1ccsc1/C=N/NC(=O)c1nnn(-c2nonc2N)c1-c1ccccc1 | 0 | 38.2 | 0 | 0 | 0 | 0
NC(=S)N/N=C/c1ccc(-c2cccc([N+](=O)[O-])c2)o1 | 0 | 50 | 0 | 0 | 0 | 0
COc1cccc(-c2nnc(N)o2)c1 | 0 | 0 | 0 | 0 | 0 | 0
O=S(=O)(Nc1nc2ccccc2nc1NCc1ccco1)c1cccs1 | 0 | 32 | 0 | 0 | 0 | 0
O=C1C2C3C=CC(C3)C2C(=O)N1CCN1CCN(S(=O)(=O)c2ccc3ccccc3c2)CC1 (configuration not stated) | 0 | 0 | 0 | 0 | 10 | 0
CCOC(=O)c1cc2c(=O)n3cccc(C)c3nc2n(Cc2ccco2)c1=NC(=O)c1ccccc1 | 0 | 0 | 0 | + | 0 | 0
C=C(C)COc1ccc2c(C)c(C)c(=O)oc2c1OCC(=C)C | 0 | 0 | 0 | 0 | 0 | 0
COc1cc(/C=C(\C#N)C(=O)NCC2CCCO2)ccc1O (configuration not stated) | 0 | 0 | 0 | 0 | 0 | 0
COc1ccc(CNC(=O)c2cc3c(=O)n4cccc(C)c4nc3n(CC3CCCO3)c2=N)cc1 (configuration not stated) | 0 | 0 | 0 | 0 | 0 | 0
O=c1[nH]c(=S)n(Cc2ccc(F)cc2)c(O)c1C=NCCCn1ccnc1 | 0 | 31.0 | 0 | 0 | 0 | 0
O=[N+]([O-])c1ccc(Cl)c(C[n+]2cccc3ccccc32)c1 | 0 | 0 | 0 | 0 | 0 | 0
CCN(CC)c1ccc(/C=N/NC(=O)CNC(=O)/C=C/c2ccco2)cc1 | 0 | 44 | 0 | 0 | 0 | 0
COCCNC(=O)c1c(N)n(/N=C/c2cccs2)c2nc3ccccc3nc12 | 0 | 0 | 0 | 0 | 0 | 0
Cc1ccc(Cn2ncc(Cl)c(Cl)c2=O)cc1 | 0 | 0 | 38 | 0 | 0 | 0
COc1ccc(-c2ccc(C#N)c(SCC(=O)NCCc3ccccc3)n2)cc1OC | 0 | 0 | 0 | 152 | 0 | 0
SMILES | Rv3671c inh | GDH-TPI inh | RecA intein inh | FBA Mtb inh | UGM FP inh | BH1578 lux ind
CC1OC(=O)c2cc3ccccc3nc21 (configuration not stated) | - | 0 | - | 0 | - | 0
C=CCNC(=O)c1c(N)n(Cc2ccco2)c2nc3ccccc3nc12 | 0 | 0 | 0 | 113 | 0 | 0
CC(C)=CCc1c(O)cc2c(=O)c3ccc(O)cc3oc2c1O | 0 | 0 | 0 | 0 | 0 | 0
CC(C)C(=O)N1CCCC1(C)C(=O)Nc1ccccc1 (configuration not stated) | - | 0 | - | 0 | - | 0
Cc1ccc(/C=N/NC(=O)c2nnn(-c3nonc3N)c2-c2ccccc2)o1 | 0 | 44.0 | 0 | 0 | 0 | 0
CCn1c(SCC(=O)NCCc2ccccc2)nc2sc3c(c2c1=O)CCN(C)C3 | 0 | 34.7 | 0 | 0 | 0 | 0
O=C(COc1ccc(S(=O)(=O)N2CCCC2)cc1)N1CCCCC1 | 0 | 0 | 0 | 0 | 0 | 0
CCCCC(c1nc2ccccc2[nH]1)n1c(=O)c(-c2ccccc2)nc2cc(C)c(C)cc21 (configuration not stated) | - | - | - | 0 | - | -
Cc1n[nH]c(=O)c2c(NC(=O)CSc3nnc(-c4ccco4)n3C)oc(C)c12 | 0 | 0 | - | 0 | 47 | 0
COc1cccc(-n2c(O)c(C=Nc3c(C)n(C)n(-c4ccccc4)c3=O)c(=O)[nH]c2=O)c1 | 0 | 0 | 0 | 0 | 0 | 0
Cc1ccccc1-c1c(C)oc2cc(O)ccc2c1=O | 0 | 0 | 0 | + | 0 | 0
COCCCNC(=O)Cn1cc(/C=C(\C#N)C(=O)NC2CCCC2)c2ccccc21 | 0 | 33.3 | 0 | 0 | 0 | 0
Nc1ccc(-c2nc3cc([N+](=O)[O-])ccc3o2)cc1 | 0 | 42 | 0 | 0 | 0 | 0
CNc1cncc(-c2cccc(OC)c2F)n1 | - | 0 | - | + | - | 0
COc1cc(/C=C(\C#N)C(N)=O)ccc1OS(=O)(=O)c1ccc(C)cc1 | 0 | 0 | 0 | 0 | - | 0
COc1ccc(/C=N/NC(=O)c2ccc(C)nc2)cc1O | 0 | 32.6 | 0 | 0 | 0 | 0
Cc1[nH]c(C)c(S(=O)(=O)NCC(C)c2ccccc2)c1C(=O)N1CCCCC1 (configuration not stated) | 0 | 0 | 0 | 0 | 0 | 0
COc1cc(S(=O)(=O)N2CCN(C(=O)c3cccs3)CC2)ccc1NC(C)=O | - | 0 | - | 0 | - | 0
Cc1nc2ccccn2c1C(=O)NCCCN1CCOCC1 | 0 | 0 | 0 | 0 | 0 | -
COc1ccc2c(Cl)c(C(=O)N/N=C3\CCCC(=O)C3)sc2c1 | 0 | 34.1 | 0 | 0 | 0 | 0
CCOc1ccccc1N/C=C(\C#N)c1nc2ccccc2n1C | 0 | 0 | 0 | 0 | 0 | 0
CN(C1CCCCC1)S(=O)(=O)c1ccc(SCC(=O)C(C)(C)C)nc1 | 0 | 0 | - | 0 | 0 | 0
COc1cc(/C=C/C(=O)NC(=O)c2ccccc2O)ccc1O | 0 | 40 | 0 | 0 | 0 | 0
CSc1nc(-c2ccco2)nn1C(=O)c1cccs1 | 0 | 0 | 31.8 | 0 | 0 | 0
COc1ccc(CNC(=O)C2CCN(c3nc(-c4ccccc4)nc4c3CCC4)CC2)cc1 | 0 | 0 | 0 | 0 | 0 | 0
O=c1[nH]c(/C=C\c2ccc(O)c(Cl)c2)nc(O)c1[N+](=O)[O-] | 0 | 0 | 0 | 0 | 0 | 0
C=CCOc1c2ccc(C(=O)NCc3ccc(OC)cc3)cc2nn1C | 0 | 0 | 0 | 0 | 0 | 0
